The text below walks through data of PubChem BioAssay (EPA / NIEHS).

Structures are written as SMILES. Some structures have more than one record in an assay (separate samples or runs), and their calls can disagree. Activity calls are given as the source filed them. How the source made its calls: active means hit-call score of the fitted dose curve at least 0.9, where 1 is the maximum; inactive means score below 0.9.

The target in the experiment is Retinoic acid receptor alpha (Homo sapiens) (UniProt P10276). The experiment in a line: ATG_DR5_RAR_CIS: Attagene CIS-FACTORIAL HepG2 Assay for human Retinoic Acid Receptor Alpha (RARE), DR5 submotif (AID 2282934).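 On AC50: reporter responds to endogenous RAR alpha beta and gamma in HepG2 not RARA alone.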 The conditions noted are these: HepG2 Attagene cis-factorial RARE DR5 reporter, mRNA; actives raise or lower the signal. On the procedure: ATG_CIS is a cell-based, multiplexed-readout assay that uses HepG2, a human liver cell line, with measurements taken at 24 hours after chemical dosing in a 24-well plate.ATG_DR5_RAR_CIS is one of 52 assay component(s) measured or calculated from the ATG_CIS assay. It is designed to make measurements of mRNA induction, a form of inducible reporter, as detected with fluorescence intensity signals by Reverse transcription polymerase chain reaction (RT-PCR) and Capillary electrophoresis technology.Data from the assay component ATG_DR5_RAR_CIS was analyzed into 1 assay endpoint. This assay endpoint, ATG_DR5_CIS, was analyzed with bidirectional fitting relative to DMSO as the negative control and baseline of activity. Using a type of inducible reporter, measures of mRNA for gain or loss-of-signal activity can be used to understand the reporter gene at the transcription factor-level as they relate to the gene RARA and RARB and RARG. Furthermore, this assay endpoint can be referred to as a primary readout, because this assay has produced multiple assay endpoints where this one serves a reporter gene function. To generalize the intended target to other relatable targets, this assay endpoint is annotated to the nuclear receptor intended target family, where the subfamily is non-steroidal.
Chain of Retinoic acid receptor alpha (Homo sapiens) (P10276 whole entry, looked up): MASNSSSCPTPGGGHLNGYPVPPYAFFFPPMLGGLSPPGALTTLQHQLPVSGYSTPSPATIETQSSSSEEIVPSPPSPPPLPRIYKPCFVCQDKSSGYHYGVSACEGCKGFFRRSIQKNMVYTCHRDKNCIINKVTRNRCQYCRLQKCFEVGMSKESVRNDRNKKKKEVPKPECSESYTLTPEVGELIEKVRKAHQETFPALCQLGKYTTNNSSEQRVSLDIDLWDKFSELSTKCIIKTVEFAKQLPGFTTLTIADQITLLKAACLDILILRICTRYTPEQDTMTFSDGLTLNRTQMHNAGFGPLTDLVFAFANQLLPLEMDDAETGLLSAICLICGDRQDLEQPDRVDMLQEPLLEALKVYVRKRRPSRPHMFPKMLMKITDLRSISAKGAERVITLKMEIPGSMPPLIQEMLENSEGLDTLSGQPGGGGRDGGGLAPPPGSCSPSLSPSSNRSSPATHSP
Human liver HepG2 cells are transiently transfected with multiple reporter transcription units (MRTUs) in 6-well plates using FuGene 6 reagent (Roche; 3 ml FuGene/1 mg DNA). The MRTU constructs are regulated by a cis-regulating element (promoter). […] A major difference between the CIS and TRANS system is that in CIS activities of endogenous TFs are measured, whereas the TRANS assay evaluates changes in activities of exogenous, chimeric NR-Gal4 proteins. […] At the end of 24 hour incubation, total RNA was isolated using TriZol reagent (Invitrogen). The isolated RNA is then reverse-transcribed using oligo(dT) primer and Mo-MLV reverse transcriptase (Invitrogen) with DNAse I (Ambion) treatment for 30 min. The one-tenth of the produced cDNA was amplified by PCR using Taq DNA polymerase (Invitrogen) and two reporter sequence-specific primers. The PCR products were fluorescently labeled by primer extension with 6-arboxyfluorescein (6-FAM) 5'-labeled reporter sequence-specific primer (2 min at 95 C, 20 s at 68 C and 10 min at 72 C) and these products were digested with 5U of HpaI (New England Biolabs) for 2h at 37 C. The fragments were purified using Qiaquick PCR columns (Qiagen), analyzed on an ABI 3130xL genetic analyzer (Applied Biosystems) with peak positions identified by using a set of X-rhodamine (ROX)-labeled MapMarker1000 molecular weight standards (BioVentures). The raw capillary electrophoresis data was processed using Attagraph software (Attagene).
In the case of `CCc1cccc(CC)c1N(COC)C(=O)CS(=O)(=O)O`, the result was inactive.
As to `FC(F)(F)C1(F)C(F)(F)C(F)(F)C(F)(F)C(F)(C(F)(F)F)C1(F)F` (stereo not given), the compound was called inactive.
The same measure, in the same setting: in the case of `C[C@]12CC[C@@H]3c4ccc(O)cc4CC[C@H]3[C@@H]1C[C@@H](O)[C@@H]2O` it was “inactive”.
On the same count and under the same terms, the value for `CCCCCCCCCCCCCCCC(=O)OC` was “inactive”.
Still for that read-out and setting: in the case of `CC(C)[C@@H]1CC[C@@H](C)C[C@H]1O` it was “inactive”.
`CCCCCCCCCCCCOC(=O)c1cc(O)c(O)c(O)c1`: the compound was classed as inactive.
On the same count and under the same terms, in the case of `CCOC(C)=O` it was “inactive”; in that of `FC(F)(F)C(F)(F)C(F)(F)Br`, “inactive”; in that of `NCCN`, “inactive”.
On the same count and under the same terms, in the case of `C=COC(=O)C(C)(C)CCCCCC` it was “inactive”.
Same read-out and setting: the value for `Oc1c(Cl)cc(Cl)cc1Sc1cc(Cl)cc(Cl)c1O` was “inactive”; that for `COC(O)c1ccccc1` (stereo not given) was “inactive”.
As for `Oc1cc2ccccc2cc1O`, the compound was classed as inactive.
Take `CCCCCCOC(=O)c1ccc(O)cc1`: the compound was called inactive.
Still for that read-out and setting: in the case of `CC1=NN(c2ccccc2)C(=O)C1` it was “inactive”; in that of `CS(=O)(=O)c1ccc([C@@H](CC2CCCC2)C(=O)Nc2cnccn2)cc1Cl`, “inactive”; in that of `C/C=C/C(=O)C1=C(C)CCCC1(C)C`, “inactive”.
On the same count and under the same terms, in the case of `O=C(O)CN(CCCN(CC(=O)O)CC(=O)O)CC(=O)O` it was “inactive”; in that of `C=CCOCC(CO)(CO)CO`, “inactive”.
Same read-out and setting: in the case of `Clc1ccc(Nc2nnc(Cc3ccncc3)c3ccccc23)cc1` it was “inactive”; in that of `CC(=O)Nc1ccc(O)cc1`, “inactive”.
As to `O=P(O)(O)CCC(F)(F)C(F)(F)C(F)(F)C(F)(F)C(F)(F)C(F)(F)C(F)(F)C(F)(F)F`, the outcome was inactive.
The same measure, in the same setting: the value for `CC(C)(c1ccc(Oc2ccc(N)cc2)cc1)c1ccc(Oc2ccc(N)cc2)cc1` was “inactive”; that for `C[N+](C)(CCCNS(=O)(=O)CCC(F)(F)C(F)(F)C(F)(F)C(F)(F)C(F)(F)C(F)(F)F)CC(=O)[O-]` was “inactive”; that for `O=CC(F)(F)C(F)(F)C(F)(F)C(F)F` was “inactive”.
As for `O=S(=O)(c1ccc(OCc2ccccc2)cc1)c1ccccc1O`, the AC50 (as a rule, the concentration at which the activity in the assay is half-maximal) was 31.7 µM (active).
As to `CCCCCCCCCCCC(=O)O`, the AC50 was 100 µM (active) and the compound was classed as inactive.
In the case of `FC(OC(F)(F)C(F)(F)C(F)(F)F)C(F)(F)F` (stereo not given), the compound was called inactive.
In the case of `O=C(O)CCC(F)(F)C(F)(F)C(F)(F)C(F)(F)C(F)(F)C(F)(F)F`, the AC50 was 51 µM (active).
As to `O=C1OC2(c3ccccc31)c1cc(I)c(O)c(I)c1Oc1c2cc(I)c(O)c1I`, the compound was called inactive.
On the same count and under the same terms, the value for `CCc1ccccc1O` was “inactive”; that for `O=C(O)C(F)(F)OC(F)(F)C(F)(F)OC(F)(F)C(F)(F)OC(F)(F)C(F)(F)C(F)(F)C(F)(F)F` was “inactive”.
Regarding `COCC1CCC(CO)CC1` (stereo not given), the result was inactive.
For the compound `CCC(C)c1ccccc1O` (stereo not given), the outcome was inactive.
For the compound `Oc1c(Cl)ccc(Cl)c1Cl`, the compound was called inactive.
Still for that read-out and setting: the value for `CCCC=O` was “inactive”; that for `CCCCCc1ccc(O)cc1` was “inactive”; that for `FCOC(C(F)(F)F)C(F)(F)F` was “inactive”.
For `CCC(C)c1nccnc1OC` (stereo not given), the compound was called inactive.
